± gives the standard deviation of the averaged measurements. The full ranking holds about 33,000 sequences; the median of “E-score (rank enrichment, -0.5 to 0.5)” is about -0.0043, and the highest 2% start at about 0.24. This is one part of a sample in which the highest values are shown more often than they occur.
Test system: 2Sp-muMax20 (muMax20 with two 2,6-bis(methyl)pyridine Cys staples)
Assay: PBM 8-mer E-score (E-score (rank enrichment, -0.5 to 0.5)); higher = stronger preferential binding
Procedure: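 Protein binding microarray (universal PBM chip covering all 10-mers in fixed probe flanks) with chemically synthesized human Max(13-93) bHLH-LZ analogs (not full-length Max) bearing noncanonical residues (hArg, Tha, Aib, Nle at 65) and aromatic Cys staples. Read-out per 8-mer (and its reverse complement): E-score (rank-based enrichment, -0.5 to 0.5) and Z-score of median probe intensity.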

| Sequence | PBM 8-mer E-score |
| --- | --- |
| ACTTTATC | -0.0354 ± 0.037 |
| CTATACTA | 0.113 ± 0.12 |
| ATATGTGG | 0.218 ± 0.032 |
| CGGGTACA | -0.205 ± 0.03 |
| CCATATGG | 0.295 ± 0.008 |
| ATTAGAAA | -0.0714 ± 0.083 |
| ATCCCCTA | 0.282 ± 0.019 |
| ACTCCCCC | -0.187 ± 0.021 |
| ACATTATG | 0.147 ± 0.1 |
| GAAAGTCA | -0.0504 ± 0.065 |
| TCCGGCAA | -0.207 ± 0.0021 |
| ACCCCTCC | 0.246 ± 0.0062 |
| GTCCTGCA | -0.0516 ± 0.027 |
| GTCGGCAC | -0.0877 ± 0.06 |
| AGCGATGC | -0.00497 ± 0.044 |
| CACGACGG | 0.0169 ± 0.013 |
| ATACTTGG | 0.0935 ± 0.004 |
| ACGCATAT | 0.333 ± 0.011 |
| TCAGGGGA | 0.143 ± 0.019 |
| CTTATAAA | 0.184 ± 0.071 |
| AATTTTCA | 0.146 ± 0.05 |
| AAAAAGGC | 0.00635 ± 0.045 |
| ATTGGGGC | 0.253 ± 0.019 |
| ACCCCTGG | -0.144 ± 0.039 |
| GGAACATA | 0.0521 ± 0.044 |

| Sequence | PBM 8-mer E-score |
| --- | --- |
| AATCACGC | 0.193 ± 0.015 |
| ATGGGATA | 0.179 ± 0.02 |
| CATGTACC | -0.115 ± 0.026 |
| AATCGCAG | 0.142 ± 0.046 |
| CGGGATAG | -0.0726 ± 0.029 |
| ATCGGGAA | -0.0836 ± 0.067 |
| GACATAAC | 0.146 ± 0.026 |
| CTGTATCC | 0.236 ± 0.0094 |
| ACTAGCAC | 0.0515 ± 0.15 |
| ATCCCCAA | 0.274 ± 0.036 |
| CGGGTCAC | -0.118 ± 0.034 |
| TCCAGTAA | 0.071 ± 0.076 |
| ATCATGAT | 0.257 ± 0.011 |
| AAAATCAG | 0.0292 ± 0.03 |
| CAACCTCG | -0.194 ± 0.05 |
| ATACTACC | 0.147 ± 0.029 |
| CGGAATGA | -0.155 ± 0.06 |
| AACATGTG | 0.36 ± 0.026 |
| GTATTATA | 0.259 ± 0.053 |
| ACATGTGG | 0.364 ± 0.031 |
| GTGCAATA | 0.0506 ± 0.012 |
| TGGGCCAA | -0.0226 ± 0.046 |
| AATATTAA | 0.33 ± 0.029 |
| GGTCGGGA | -0.25 ± 0.0058 |
| AACGGCCC | -0.372 ± 0.037 |

| Sequence | PBM 8-mer E-score |
| --- | --- |
| AGATTATG | -0.00069 ± 0.061 |
| ATGTGTTC | -0.00117 ± 0.0014 |
| CCCGTGTC | -0.204 ± 0.024 |
| GTTGTATA | 0.167 ± 0.024 |
| CGCGTGCC | 0.0851 ± 0.061 |
| GCACATCC | 0.0732 ± 0.072 |
| ACTTCCGG | -0.229 ± 0.1 |
| CGGGGACA | -0.0692 ± 0.1 |
| CAATTATA | 0.176 ± 0.028 |
| AATTATAA | 0.3 ± 0.026 |
| CCATGGGG | -0.0568 ± 0.073 |
| AAGCATCC | -0.0641 ± 0.07 |
| ATGCCTAG | 0.0159 ± 0.081 |
| ACTGATTA | 0.0334 ± 0.067 |
| CTGATACA | -0.0277 ± 0.11 |
| AGCATTAA | 0.209 ± 0.0096 |
| AATAATTA | 0.28 ± 0.019 |
| AGTACAAA | 0.134 ± 0.1 |
| ACCAATAT | 0.258 ± 0.045 |
| CCGTGTTA | 0.0643 ± 0.04 |
| CATAATTC | -0.0185 ± 0.041 |
| CATAATAA | 0.0619 ± 0.015 |
| CCTCAAGA | 0.175 ± 0.069 |
| AGCATGCA | 0.301 ± 0.023 |
| ATCATGCG | 0.136 ± 0.013 |

| Sequence | PBM 8-mer E-score |
| --- | --- |
| CATGCAAG | 0.103 ± 0.05 |
| CTTATGCA | 0.0234 ± 0.047 |
| CATTTTAA | 0.167 ± 0.029 |
| CAATATAA | 0.152 ± 0.1 |
| GTCGCGAA | -0.143 ± 0.017 |
| AATATATG | 0.303 ± 0.0091 |
| CCTGATTA | 0.0465 ± 0.018 |
| ATATTACA | 0.157 ± 0.058 |
| CATGTTAC | 0.256 ± 0.018 |
| CGCGTGAC | 0.286 ± 0.036 |
| ACACCAGA | -0.0516 ± 0.0077 |
| AGAGCCAA | 0.00188 ± 0.0012 |
| ACTTTATA | 0.192 ± 0.053 |
| CGGATAGC | -0.0994 ± 0.018 |
| GTATGCAC | 0.075 ± 0.08 |
| GGGGTGAC | 0.0455 ± 0.096 |
| GAATATTA | 0.22 ± 0.026 |
| AATGATAA | 0.0232 ± 0.082 |
| ACACAAAA | 0.172 ± 0.045 |
| ATTTAATA | 0.243 ± 0.0082 |
| ATGGTCCG | -0.11 ± 0.052 |
| ACAGTATC | 0.185 ± 0.073 |
| GGGAATGA | 0.26 ± 0.057 |
| CGGCCAGC | -0.103 ± 0.0057 |
| AGCACGTA | 0.0888 ± 0.021 |

| Sequence | PBM 8-mer E-score |
| --- | --- |
| ATGGGGAA | 0.266 ± 0.018 |
| ACCTCCCC | 0.0632 ± 0.019 |
| CCATGCGA | 0.0984 ± 0.026 |
| TTAGGAAA | -0.00284 ± 0.012 |
| CCACAGCA | 0.0663 ± 0.031 |
| CAATGTAC | 0.00633 ± 0.095 |
| ATTCGTCA | 0.0337 ± 0.012 |
| AACTATTC | -0.0563 ± 0.067 |
| ACATGTTG | 0.268 ± 0.089 |
| CAGATGTC | -0.0701 ± 0.0093 |
| CTTAACAA | 0.05 ± 0.067 |
| AACGTGTA | 0.0544 ± 0.12 |
| GCAGACGC | -0.0631 ± 0.015 |
| CATGTTGA | 0.244 ± 0.023 |
| AGATGTTG | -0.146 ± 0.015 |
| TTATTGAA | 0.3 ± 0.049 |
| CCATTTAC | 0.106 ± 0.12 |
| ACTCCCCT | 0.182 ± 0.027 |
| CCGTTACA | 0.0269 ± 0.097 |
| ATAATACG | 0.177 ± 0.032 |
| CACGGCGA | -0.0774 ± 0.0095 |
| CGCCGCCC | 0.00789 ± 0.052 |
| ATTATACC | 0.238 ± 0.031 |
| CTTCGTTC | -0.0473 ± 0.038 |
| GGTGTGTA | 0.0384 ± 0.034 |

| Sequence | PBM 8-mer E-score |
| --- | --- |
| GACTAGCC | -0.0736 ± 0.047 |
| TCCTTTAA | 0.0188 ± 0.023 |
| CATGTTAA | 0.191 ± 0.048 |
| GAATTGAA | 0.0949 ± 0.085 |
| ATTGTAGG | 0.163 ± 0.04 |
| ATATTTTA | 0.245 ± 0.02 |
| AGTATACC | 0.0537 ± 0.062 |
| TCGTCCCA | 0.114 ± 0.012 |
| CCAGCAGA | -0.0671 ± 0.018 |
| CAACGCCG | -0.168 ± 0.12 |
| GACGCGAC | -0.108 ± 0.084 |
| CGACACTC | -0.159 ± 0.094 |
| GAAAATTA | 0.291 ± 0.063 |
| TAACGAAA | 0.0771 ± 0.12 |
| ACCCTATA | -0.0592 ± 0.015 |
| CAATATGG | 0.244 ± 0.044 |
| CTACAAAA | 0.0122 ± 0.043 |
| CATAAAAG | -0.0196 ± 0.1 |
| ACTTGATG | 0.0152 ± 0.0016 |
| ACGGGATA | 0.146 ± 0.0045 |
| CCGAGCCG | -0.298 ± 0.03 |
| CTGATGTA | -0.072 ± 0.074 |
| GCCATGTA | 0.0368 ± 0.0029 |
| AGTAATAT | 0.25 ± 0.05 |
| CGTCCCAG | -0.132 ± 0.0026 |

| Sequence | PBM 8-mer E-score |
| --- | --- |
| CAAAGCGC | -0.0804 ± 0.097 |
| ACGGGGCT | -0.148 ± 0.019 |
| CCAGCTTA | -0.129 ± 0.07 |
| AGAACGCA | -0.0651 ± 0.016 |
| AATAGGTA | 0.198 ± 0.0069 |
| AAGAGACA | 0.252 ± 0.042 |
| AGGGGACT | -0.0296 ± 0.079 |
| ATGGTAAT | 0.0649 ± 0.056 |
| AGGGCGGG | 0.311 ± 0.011 |
| ATACAAAT | 0.216 ± 0.0091 |
| AATCTATA | 0.147 ± 0.091 |
| GGCTCAGA | -0.204 ± 0.025 |
| CTACCCCC | -0.195 ± 0.12 |
| TATACAAA | 0.256 ± 0.065 |
| AGTCCTTC | -0.195 ± 0.04 |
| AAACCCCA | 0.293 ± 0.022 |
| GGCGTGCA | 0.11 ± 0.047 |
| GAATTGGC | 0.0412 ± 0.066 |
| GGATGACA | -0.0339 ± 0.094 |
| ATTCCAGA | 0.0163 ± 0.071 |
| CATCTATA | 0.288 ± 0.024 |
| CTGATCAA | -0.0225 ± 0.021 |

Reference: the supplement of paper PMC12636033
